From PubChem BioAssay
GSH fluor: GSH bead compound fluorescence profile; GSH beads flow cytometry, compound fluorescence 488/530 nm; hits give high values; 190,000 compounds, 0.25% hits; fluorescence (KMESF) at 10 µM; in the data active = fluorescence above about 89;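 note: glutathione beads carrying GST-tagged Bcl family fusion proteins plus one bare bead set; values are compound well signal with DMSO vehicle wells as background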
Avidin fluor: avidin bead compound fluorescence profile; 220,000 compounds, 0.38% hits; Avidin beads, compound fluorescence 488/530 nm, flow cytometry; hits give high values; fluorescence (KMESF) at 10 µM; in the data active = fluorescence above about 47
RGS4-Gao reg: modulates binding of RGS4 to human Galphao | P09471 | Multiplexed bead flow cytometry; actives lie on both sides | binding response (% of control), % at 10 µM | 220,000 compounds, 0.33% hits | AID 1415; in the data active = binding response below about 49% or above about 150%; inactive = in between;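 note: fluorescent Galphao activated with aluminum fluoride binding bead-coupled RGS4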
RGS7-Gao reg: modulates binding of RGS7 to human Galphao. P09471. 220,000 compounds, 0.35% hits. Multiplexed bead flow cytometry; actives lie on both sides. binding response (% of control), % at 10 µM; in the data active = binding response below about 49% or above about 150%; inconclusive = no clear call, values can overlap the other calls; inactive = in between;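 note: fluorescent Galphao held in activated GDP-AlF4 state binding bead-coupled RGS7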
RGS8-Gao: human RGS8-Galphao interaction regulation; multiplexed bead flow cytometry, RGS8-Galphao binding; actives lie on both sides; response (percent of control binding), % at 10 µM; 220,000 compounds, 0.34% hits; in the data active = response below about 60% or above about 140%; inactive = in between;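 note: Galphao activated as the GDP aluminium fluoride complex binding bead-coupled RGS8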
RGS16-Gao HTS: modulates binding between human RGS16 and Galphao; 220,000 compounds, 0.38% hits; bead-based flow cytometry RGS16-Galphao binding, fluorescence; actives lie on both sides; binding response (% of control), % at 10 µM; AID 1441; O15492+P09471; call rule not given here;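 note: Galphao activated by GDP with aluminum fluoride before binding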
Target sequence (O15492 whole entry, looked up): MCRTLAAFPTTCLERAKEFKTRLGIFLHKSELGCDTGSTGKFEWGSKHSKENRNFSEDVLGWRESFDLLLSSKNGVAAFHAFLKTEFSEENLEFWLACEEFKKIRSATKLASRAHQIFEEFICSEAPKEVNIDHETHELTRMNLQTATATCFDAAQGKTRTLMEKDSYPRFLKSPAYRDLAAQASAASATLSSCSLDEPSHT
Target sequence (P09471 whole entry, looked up): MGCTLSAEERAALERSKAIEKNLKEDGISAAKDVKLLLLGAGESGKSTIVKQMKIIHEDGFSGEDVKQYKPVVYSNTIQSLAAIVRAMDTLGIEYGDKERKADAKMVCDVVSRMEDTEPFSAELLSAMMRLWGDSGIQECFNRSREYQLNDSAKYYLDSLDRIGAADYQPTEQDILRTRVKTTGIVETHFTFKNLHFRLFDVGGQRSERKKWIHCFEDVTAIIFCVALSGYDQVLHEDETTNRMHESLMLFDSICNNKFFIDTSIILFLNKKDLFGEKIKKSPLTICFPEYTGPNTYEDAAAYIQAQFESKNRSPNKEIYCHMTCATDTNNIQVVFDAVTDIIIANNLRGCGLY
* = called active by the depositor; ? = inconclusive; nt = no result shown; [ ] = dose if it differs, or a comment. An excerpt weighted towards active compounds, which were near 1.2% of everything screened.

SMILES	GSH fluor	Avidin fluor	RGS4-Gao reg	RGS7-Gao reg	RGS8-Gao	RGS16-Gao HTS
Cc1cc2cc(CN(C(=O)C3CC3)C3CCCC3)c3nnnn3c2cc1C	40	61*	103	137	98	102
Cc1nnc(SCC(=O)N2CCCCC2)n1CC1CCCO1 (stereo unspecified)	94*	4	105	101	106	112
COc1ccc(CNC(=O)CN(CC2CCCO2)C(=O)CNS(=O)(=O)c2ccc(C)cc2)cc1 (stereo unspecified)	13	15	95	99	99	103
Fc1ccc(-c2csc(N3CCOCC3)n2)cc1	nt	8	106	?	102	101
CCc1ccc(C(=O)COC(=O)CNC(=O)c2cccs2)cc1	44	78*	107	139	102	103
COc1ccc(C(=O)Nc2ccc(N3CCOCC3)cc2)cc1OC	35	99*	112	129	99	103
O=C(Cn1c(-c2cscn2)nc2ccccc21)Nc1ccccc1F	14	50*	103	112	104	118
CCSC(=S)Nc1c(C)n(C)n(-c2ccccc2)c1=O	18	9	99	?	103	103
CC(=O)Nc1ccc(NC(=O)COc2cccc3c2OC(C)(C)C3)cc1	7	58*	99	111	99	97
CC(=O)Nc1ccc(S(=O)(=O)N2CCSC2c2ccc(Cl)cc2)cc1 (stereo unspecified)	265*	9	97	100	86	60
CCOP(=O)(c1ccccc1)C(O)c1ccc(Br)cc1 (stereo unspecified)	13	12	100	98	100	104
O=S(=O)(Nc1ccccc1)c1ccc2c(c1)CCO2	nt	8	102	?	101	100
Cc1cc(C)n2nc(C(=O)OCCOc3cccc(Br)c3)nc2n1	253*	8	103	102	102	103
Cc1ccc(NC(=O)C2CC(=O)N(Cc3ccco3)C2)cc1 (stereo unspecified)	nt	7	86	?	96	88
Cc1nn(CC(=O)O)c(=O)c2ccccc12	263*	7	108	108	104	107
COc1ccc2cc(S(=O)(=O)N3CCOCC3)ccc2c1	16	37	103	101	98	101
CC(C)OC(=O)CSc1nnc(-c2cnccn2)n1Cc1ccco1	16	29	103	101	100	102
COc1ccc(S(=O)(=O)Nc2cc3c(cc2C(C)=O)OCO3)cc1	62	26	98	100	99	98
N#CCC(=O)Nc1ccccc1C(=O)O	264*	7	110	108	108	131
CCCc1cc(=O)[nH]c(SCC(=O)Nc2ccc3c(c2)CCC3)n1	13	11	103	100	102	113
Cc1cccc(C(=O)NCC(=O)OCC(=O)N2CCc3ccccc32)c1	10	13	101	?	100	101
C/C(=N/NC(=O)c1cc(-c2ccc(Br)s2)[nH]n1)c1ccco1	32	10	104	104	106	114
c1csc(-c2noc(CN3CCc4sccc4C3)n2)c1	16	12	101	99	101	101
O=C(N/N=C/C1CC2CCC1C2)c1ccc2c(c1)OCO2 (stereo unspecified)	6	2	101	103	101	105
Cc1ccc(-n2nnnc2SCC(=O)NC(C(=O)O)(c2ccccc2)c2ccccc2)cc1C	10	3	104	105	103	103
SMILES	GSH fluor	Avidin fluor	RGS4-Gao reg	RGS7-Gao reg	RGS8-Gao	RGS16-Gao HTS
O=C(COC(=O)CCN=C1NS(=O)(=O)c2ccccc21)NC1CCCCCCC1	nt	8	100	?	99	99
N#CC1=C(N)Oc2n[nH]c(-c3cccs3)c2C1c1cccs1 (stereo unspecified)	16	48*	103	109	101	101
Cc1nc(N2CCC(C)CC2)c2nnn(Cc3ccccc3)c2n1	89*	4	82	84	84	38
NS(=O)(=O)c1ccc(CCNC(=O)c2cc(-c3cc(Cl)ccc3O)n[nH]2)cc1	nt	8	100	?	99	103
COc1ccc(-n2c(C)cc(C(=O)CSc3nn4c(=O)c(C(C)(C)C)nnc4s3)c2C)cc1	23	57*	103	113	103	110
Cc1cccc(NC(=S)N(CCN(C)C)C(C)c2ccccn2)c1 (stereo unspecified)	34	1	103	102	104	162
CCOC(=O)C1=C(Cc2ccc(C)cc2)C(=O)c2ccccc2C1=O	226*	3	87	79	69	58
O=C(Nc1cccnc1)c1ccc(Cl)c(S(=O)(=O)N2CCc3ccccc32)c1	10	62*	101	121	102	108
CCCCn1c(SCC(=O)N2CC(C)CC(C)C2)nc2cc(S(N)(=O)=O)ccc21 (stereo unspecified)	262*	6	92	91	93	94
O=C1c2cc(S(=O)(=O)NCCCO)ccc2-c2ccc(S(=O)(=O)NCCCO)cc21	251*	6	105	103	107	122
C/C(=N\NC(=O)c1nn(C)cc1Cl)c1ccncc1	15	11	104	98	98	106
Cc1oc2c(O)c(O)ccc2c(=O)c1-c1ccccc1	nt	8	92	?	94	89
COc1ccc(C2=C(O)C(C)N(c3ccccc3)C2=N)cc1OC (stereo unspecified)	11	53*	103	110	102	101
Cc1cc(C)nc(NS(=O)(=O)c2ccc(NC(=S)NC(=O)CC(C)C)cc2)n1	20	118*	208*[activator]	194*[activator]	108	270*[activator]
CCCN(Cc1cc2cc(OC)ccc2[nH]c1=O)C(=O)c1ccco1	nt	49*	125	?	100	102
CN1CCN(c2ccc(Cl)cc2NC(=O)c2nn(-c3ccccc3)c(=O)c3ccccc23)CC1	92*	12	104	95	102	104
COc1cc(C(=O)NNc2nc3cc4c(cc3s2)OCO4)cc(OC)c1OC	17	32	161*[activator]	127	96	107
COc1c(Cl)cc(Cl)cc1C(=O)Nc1ccc(C(=O)O)cc1	9	1	99	100	89	62
O=C1N/C(=N\c2ccccn2)SC1Cc1ccc(Cl)cc1 (stereo unspecified)	10	9	100	102	101	98
NNc1nc2ccc(Cl)cc2s1	17	15	102	100	102	99
Cc1ccc(-c2nnc(SCC(=O)N3CCCC3)o2)cc1	259*	17	99	106	98	99
O=c1c2ccccc2nc(SCc2cccc(F)c2)n1Cc1ccco1	25	72*	108	122	100	109
CC1=C(C)CC(C(=O)Nc2ccc3c(c2)OCO3)C(C(=O)O)C1 (stereo unspecified)	15	10	100	95	98	97
